# Data as given in paper PMC7862700, “An all-to-all approach to the identification of sequence-specific readers for epigenetic DNA modifications on cytosine”.
# Experiments:
# Experiment in all cases: DAPPL (digital affinity profiling via proximity ligation, sequencing); 10 mM Tris-HCl pH 7.5, 50 mM NaCl, 1 mM DTT, 4% glycerol, room temperature, 30 min; GST-TFs on glutathione beads, 16-mer random dsDNA library, 0.1% formaldehyde crosslink after washing; high values mean tight binding
# FLI1 = target: T1, FLI1 (Homo sapiens, UniProt Q01543 1-452); conditions: protein: recombinant; tags: N-terminal GST; dsDNA, one strand shown
# T1 sequence: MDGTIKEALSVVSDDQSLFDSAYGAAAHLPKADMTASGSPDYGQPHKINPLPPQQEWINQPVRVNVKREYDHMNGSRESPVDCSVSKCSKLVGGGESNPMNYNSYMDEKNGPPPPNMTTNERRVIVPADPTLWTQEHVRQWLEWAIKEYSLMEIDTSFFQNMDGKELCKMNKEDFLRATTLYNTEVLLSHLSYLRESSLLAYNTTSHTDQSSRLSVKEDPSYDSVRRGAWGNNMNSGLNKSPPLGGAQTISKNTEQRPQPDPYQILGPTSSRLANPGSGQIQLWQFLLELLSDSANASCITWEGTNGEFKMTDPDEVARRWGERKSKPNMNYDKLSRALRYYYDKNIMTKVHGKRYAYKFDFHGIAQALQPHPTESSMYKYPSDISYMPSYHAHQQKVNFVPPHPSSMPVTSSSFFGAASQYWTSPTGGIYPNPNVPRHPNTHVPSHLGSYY
# How it was run: (§1)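 Human transcription factors carrying a GST fusion were produced in yeast, bound to glutathione beads, tagged with DNA barcodes and pooled together with a tag-only sample. Each pool was held with 200 nmole of a random double-stranded 16-mer DNA library in Tris/NaCl/DTT/glycerol buffer for 30 min at room temperature, then washed, crosslinked in 0.1% formaldehyde, proximity-ligated with BsaI/T4 ligase (1 h, 37 °C), PCR-amplified and sequenced on an Illumina NextSeq500. Binding signal is the read frequency of each hexamer for a given factor divided by its frequency in the tag-only sample.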
# ELK1 = target: T2, ELK1 (Homo sapiens, UniProt P19419 1-428); conditions: protein: recombinant; tags: N-terminal GST; dsDNA, one strand shown
# T2 sequence: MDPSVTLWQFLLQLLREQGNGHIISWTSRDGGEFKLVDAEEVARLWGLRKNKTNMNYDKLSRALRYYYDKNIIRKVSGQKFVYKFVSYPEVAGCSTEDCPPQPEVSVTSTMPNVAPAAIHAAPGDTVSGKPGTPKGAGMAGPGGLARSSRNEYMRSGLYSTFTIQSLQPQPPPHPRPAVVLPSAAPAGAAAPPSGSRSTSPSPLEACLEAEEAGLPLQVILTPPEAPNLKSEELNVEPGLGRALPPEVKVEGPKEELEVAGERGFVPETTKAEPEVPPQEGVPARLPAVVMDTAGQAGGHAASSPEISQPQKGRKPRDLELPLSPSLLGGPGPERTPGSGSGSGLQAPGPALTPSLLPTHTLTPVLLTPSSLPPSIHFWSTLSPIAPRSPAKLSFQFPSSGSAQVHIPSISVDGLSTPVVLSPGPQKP
# How it was run: as §1
# GABPA = target: T3, GABPA (Homo sapiens, UniProt Q06546 1-454); conditions: protein: recombinant; tags: N-terminal GST; dsDNA, one strand shown
# T3 sequence: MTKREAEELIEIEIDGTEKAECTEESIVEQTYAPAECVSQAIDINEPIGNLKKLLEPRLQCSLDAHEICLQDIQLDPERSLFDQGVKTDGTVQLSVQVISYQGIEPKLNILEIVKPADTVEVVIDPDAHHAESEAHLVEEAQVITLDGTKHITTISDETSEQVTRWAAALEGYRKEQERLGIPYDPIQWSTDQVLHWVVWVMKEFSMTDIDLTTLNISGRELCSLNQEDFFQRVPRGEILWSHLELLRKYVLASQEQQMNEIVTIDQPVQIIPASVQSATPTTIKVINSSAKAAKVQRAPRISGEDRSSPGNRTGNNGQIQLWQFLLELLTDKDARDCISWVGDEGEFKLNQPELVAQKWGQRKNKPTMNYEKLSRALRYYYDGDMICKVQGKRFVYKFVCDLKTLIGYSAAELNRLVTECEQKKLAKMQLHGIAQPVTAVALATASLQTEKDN
# How it was run: as §1
# ERG = target: T4, ERG (Homo sapiens, UniProt P11308 1-479); conditions: protein: recombinant; tags: N-terminal GST; dsDNA, one strand shown
# T4 sequence: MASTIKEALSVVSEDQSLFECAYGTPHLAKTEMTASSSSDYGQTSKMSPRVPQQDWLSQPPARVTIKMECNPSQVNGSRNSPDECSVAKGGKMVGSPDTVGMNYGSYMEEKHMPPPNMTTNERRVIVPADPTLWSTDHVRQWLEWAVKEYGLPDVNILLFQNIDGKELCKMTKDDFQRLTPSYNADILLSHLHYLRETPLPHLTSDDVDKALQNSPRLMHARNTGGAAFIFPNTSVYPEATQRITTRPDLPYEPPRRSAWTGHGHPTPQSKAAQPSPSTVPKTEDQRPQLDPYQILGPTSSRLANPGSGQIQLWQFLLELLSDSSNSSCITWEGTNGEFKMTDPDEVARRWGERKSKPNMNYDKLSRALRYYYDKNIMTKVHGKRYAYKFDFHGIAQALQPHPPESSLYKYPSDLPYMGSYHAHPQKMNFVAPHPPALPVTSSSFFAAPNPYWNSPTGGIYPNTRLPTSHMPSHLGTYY
# How it was run: as §1
# ELF1 = ELF1 (Homo sapiens, UniProt P32519 1-619); conditions: protein: recombinant; tags: N-terminal GST; dsDNA, one strand shown
# Sequence of ELF1 (P32519 whole entry): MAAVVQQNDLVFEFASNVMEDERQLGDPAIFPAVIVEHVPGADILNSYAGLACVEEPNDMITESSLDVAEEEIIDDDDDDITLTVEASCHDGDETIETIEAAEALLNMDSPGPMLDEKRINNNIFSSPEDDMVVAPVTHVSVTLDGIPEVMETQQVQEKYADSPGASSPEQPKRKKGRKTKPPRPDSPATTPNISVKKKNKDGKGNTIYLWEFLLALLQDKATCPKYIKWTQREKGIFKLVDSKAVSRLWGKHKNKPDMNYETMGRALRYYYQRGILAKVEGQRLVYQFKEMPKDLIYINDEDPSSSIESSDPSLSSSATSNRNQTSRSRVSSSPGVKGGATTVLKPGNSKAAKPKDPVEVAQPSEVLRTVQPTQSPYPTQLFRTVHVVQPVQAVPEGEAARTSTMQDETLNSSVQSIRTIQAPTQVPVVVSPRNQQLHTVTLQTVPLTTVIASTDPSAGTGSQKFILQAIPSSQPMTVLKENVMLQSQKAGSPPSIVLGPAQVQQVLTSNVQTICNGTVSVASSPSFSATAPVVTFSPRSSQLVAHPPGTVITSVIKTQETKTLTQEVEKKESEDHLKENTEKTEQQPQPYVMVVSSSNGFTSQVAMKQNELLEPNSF
# How it was run: as §1
# EHF = target: T5, EHF (Homo sapiens, UniProt Q9NZC4 1-300); conditions: protein: recombinant; tags: N-terminal GST; dsDNA, one strand shown
# T5 sequence: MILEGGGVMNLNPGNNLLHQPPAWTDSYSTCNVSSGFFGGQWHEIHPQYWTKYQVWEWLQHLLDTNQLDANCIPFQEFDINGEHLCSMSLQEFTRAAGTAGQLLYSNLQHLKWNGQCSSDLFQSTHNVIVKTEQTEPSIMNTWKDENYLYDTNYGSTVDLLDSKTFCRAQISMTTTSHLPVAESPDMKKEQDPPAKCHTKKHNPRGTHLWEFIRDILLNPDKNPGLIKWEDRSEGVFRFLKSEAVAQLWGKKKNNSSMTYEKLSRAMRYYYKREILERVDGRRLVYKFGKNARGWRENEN
# How it was run: as §1
# SPI1 = SPI1 (Homo sapiens, UniProt P17947 1-270); conditions: protein: recombinant; tags: N-terminal GST; dsDNA, one strand shown
# How it was run: as §1
# SPIB = SPIB (Homo sapiens, UniProt Q01892 1-262); conditions: protein: recombinant; tags: N-terminal GST; dsDNA, one strand shown
# Sequence of SPIB (Q01892 whole entry): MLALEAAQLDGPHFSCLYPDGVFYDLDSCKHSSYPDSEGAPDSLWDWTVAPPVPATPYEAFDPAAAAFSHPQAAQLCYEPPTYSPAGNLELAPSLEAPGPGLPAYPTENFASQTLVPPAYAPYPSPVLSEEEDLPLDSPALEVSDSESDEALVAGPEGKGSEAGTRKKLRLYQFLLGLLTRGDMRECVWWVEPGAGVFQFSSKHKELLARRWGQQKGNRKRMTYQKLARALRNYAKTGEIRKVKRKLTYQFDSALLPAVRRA
# How it was run: as §1
# ELK3 = target: T6, ELK3 (Homo sapiens, UniProt P41970 1-407); conditions: protein: recombinant; tags: N-terminal GST; dsDNA, one strand shown
# T6 sequence: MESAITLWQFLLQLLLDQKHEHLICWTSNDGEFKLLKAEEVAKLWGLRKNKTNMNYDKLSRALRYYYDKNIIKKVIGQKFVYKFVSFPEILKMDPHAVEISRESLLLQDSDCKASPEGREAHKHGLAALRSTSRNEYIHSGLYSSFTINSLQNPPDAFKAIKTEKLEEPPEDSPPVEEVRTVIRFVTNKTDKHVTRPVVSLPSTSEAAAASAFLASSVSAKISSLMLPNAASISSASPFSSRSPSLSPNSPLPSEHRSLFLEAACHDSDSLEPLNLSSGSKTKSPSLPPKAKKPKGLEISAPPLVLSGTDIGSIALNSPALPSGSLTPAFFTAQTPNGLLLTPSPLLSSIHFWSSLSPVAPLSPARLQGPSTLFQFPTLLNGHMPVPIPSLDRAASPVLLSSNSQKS
# How it was run: as §1
# FEV = target: T7, FEV (Homo sapiens, UniProt Q99581 1-238); conditions: protein: recombinant; tags: N-terminal GST; dsDNA, one strand shown
# T7 sequence: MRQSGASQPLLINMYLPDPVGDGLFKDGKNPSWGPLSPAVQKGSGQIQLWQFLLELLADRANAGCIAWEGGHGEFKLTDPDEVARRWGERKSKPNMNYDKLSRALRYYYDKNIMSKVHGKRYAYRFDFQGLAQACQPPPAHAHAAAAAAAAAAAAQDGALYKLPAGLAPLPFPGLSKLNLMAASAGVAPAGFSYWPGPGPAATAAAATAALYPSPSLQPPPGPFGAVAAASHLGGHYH
# How it was run: as §1
# ETV5 = ETV5 (Homo sapiens, UniProt P41161 1-510); conditions: protein: recombinant; tags: N-terminal GST; dsDNA, one strand shown
# Sequence of ETV5 (P41161 whole entry): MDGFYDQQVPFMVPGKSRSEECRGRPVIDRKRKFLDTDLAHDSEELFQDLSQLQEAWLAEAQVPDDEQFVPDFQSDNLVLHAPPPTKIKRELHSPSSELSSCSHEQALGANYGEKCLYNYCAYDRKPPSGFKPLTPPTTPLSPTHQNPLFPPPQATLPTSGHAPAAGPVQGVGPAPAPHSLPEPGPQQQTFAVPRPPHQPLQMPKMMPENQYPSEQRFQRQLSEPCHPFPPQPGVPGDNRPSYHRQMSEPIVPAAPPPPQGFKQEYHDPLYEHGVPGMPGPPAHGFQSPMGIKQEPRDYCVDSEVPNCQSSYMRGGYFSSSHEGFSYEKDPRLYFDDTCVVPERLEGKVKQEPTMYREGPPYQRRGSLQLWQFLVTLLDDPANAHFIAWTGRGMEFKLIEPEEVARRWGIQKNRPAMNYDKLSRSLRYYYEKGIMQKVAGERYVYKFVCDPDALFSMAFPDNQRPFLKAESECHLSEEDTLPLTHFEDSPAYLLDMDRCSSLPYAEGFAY
# How it was run: as §1
# HSF1 = HSF1 (Homo sapiens, UniProt Q00613 1-529); conditions: protein: recombinant; tags: N-terminal GST; chain copies: 3; dsDNA, one strand shown
# Sequence of HSF1 (Q00613 whole entry): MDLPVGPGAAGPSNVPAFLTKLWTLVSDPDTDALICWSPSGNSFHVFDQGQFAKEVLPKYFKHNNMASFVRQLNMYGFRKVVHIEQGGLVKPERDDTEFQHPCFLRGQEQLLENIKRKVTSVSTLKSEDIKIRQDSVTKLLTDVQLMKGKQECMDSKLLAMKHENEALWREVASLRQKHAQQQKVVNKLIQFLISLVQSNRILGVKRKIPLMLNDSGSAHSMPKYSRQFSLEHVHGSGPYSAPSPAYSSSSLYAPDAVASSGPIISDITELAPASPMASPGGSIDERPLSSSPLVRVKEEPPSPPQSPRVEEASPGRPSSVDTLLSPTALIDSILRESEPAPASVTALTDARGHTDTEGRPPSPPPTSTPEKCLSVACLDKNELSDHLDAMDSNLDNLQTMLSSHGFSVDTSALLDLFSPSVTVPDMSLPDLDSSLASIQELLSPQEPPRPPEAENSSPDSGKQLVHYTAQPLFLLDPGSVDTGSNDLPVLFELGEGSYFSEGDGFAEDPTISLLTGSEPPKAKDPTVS
# How it was run: as §1
# SPIC = target: T8, SPIC (Homo sapiens, UniProt Q8N5J4 1-248); conditions: protein: recombinant; tags: N-terminal GST; dsDNA, one strand shown
# T8 sequence: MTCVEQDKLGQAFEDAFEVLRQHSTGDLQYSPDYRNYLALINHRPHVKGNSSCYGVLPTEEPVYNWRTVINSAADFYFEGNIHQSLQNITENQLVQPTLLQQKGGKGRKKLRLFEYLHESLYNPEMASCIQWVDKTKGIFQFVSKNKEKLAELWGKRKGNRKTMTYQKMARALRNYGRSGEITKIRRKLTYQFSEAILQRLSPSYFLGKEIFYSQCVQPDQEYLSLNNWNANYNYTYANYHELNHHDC
# How it was run: as §1
# ELF4 = ELF4 (Homo sapiens, UniProt Q99607 1-663); conditions: protein: recombinant; tags: N-terminal GST; dsDNA, one strand shown
# Sequence of ELF4 (Q99607 whole entry): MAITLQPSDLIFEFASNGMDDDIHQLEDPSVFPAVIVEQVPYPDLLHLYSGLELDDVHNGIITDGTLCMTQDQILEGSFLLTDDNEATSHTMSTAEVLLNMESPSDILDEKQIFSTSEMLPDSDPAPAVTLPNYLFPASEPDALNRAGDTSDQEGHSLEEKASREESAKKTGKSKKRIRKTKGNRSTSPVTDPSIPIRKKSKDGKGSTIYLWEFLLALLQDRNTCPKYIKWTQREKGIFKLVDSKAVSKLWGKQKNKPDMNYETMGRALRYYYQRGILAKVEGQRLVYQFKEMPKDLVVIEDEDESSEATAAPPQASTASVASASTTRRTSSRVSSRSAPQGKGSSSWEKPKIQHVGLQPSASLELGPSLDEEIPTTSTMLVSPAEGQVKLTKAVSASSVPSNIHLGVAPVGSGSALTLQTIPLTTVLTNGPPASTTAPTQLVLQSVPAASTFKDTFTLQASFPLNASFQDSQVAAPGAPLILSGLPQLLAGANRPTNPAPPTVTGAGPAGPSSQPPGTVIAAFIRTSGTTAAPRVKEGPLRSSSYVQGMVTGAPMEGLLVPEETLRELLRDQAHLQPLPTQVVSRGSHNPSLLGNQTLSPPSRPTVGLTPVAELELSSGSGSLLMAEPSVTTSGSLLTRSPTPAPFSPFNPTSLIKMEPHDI
# How it was run: as §1
# ELK4 = target: T9, ELK4 (Homo sapiens, UniProt P28324-2 1-405); conditions: protein: recombinant; tags: N-terminal GST; dsDNA, one strand shown
# T9 sequence: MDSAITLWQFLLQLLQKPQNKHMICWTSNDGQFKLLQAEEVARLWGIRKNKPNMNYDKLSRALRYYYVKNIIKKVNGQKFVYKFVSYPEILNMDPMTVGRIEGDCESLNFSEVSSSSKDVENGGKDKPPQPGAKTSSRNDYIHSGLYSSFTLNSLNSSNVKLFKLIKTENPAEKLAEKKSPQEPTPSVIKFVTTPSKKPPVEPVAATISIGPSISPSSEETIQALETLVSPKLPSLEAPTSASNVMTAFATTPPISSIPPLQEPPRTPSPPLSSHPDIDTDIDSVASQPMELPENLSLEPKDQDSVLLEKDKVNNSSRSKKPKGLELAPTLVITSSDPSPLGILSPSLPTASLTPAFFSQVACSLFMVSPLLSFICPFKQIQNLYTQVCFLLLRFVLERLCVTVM
# How it was run: as §1
# ETV2 = target: T10, ETV2 (Homo sapiens, UniProt O00321 1-342); conditions: protein: recombinant; tags: N-terminal GST; dsDNA, one strand shown
# T10 sequence: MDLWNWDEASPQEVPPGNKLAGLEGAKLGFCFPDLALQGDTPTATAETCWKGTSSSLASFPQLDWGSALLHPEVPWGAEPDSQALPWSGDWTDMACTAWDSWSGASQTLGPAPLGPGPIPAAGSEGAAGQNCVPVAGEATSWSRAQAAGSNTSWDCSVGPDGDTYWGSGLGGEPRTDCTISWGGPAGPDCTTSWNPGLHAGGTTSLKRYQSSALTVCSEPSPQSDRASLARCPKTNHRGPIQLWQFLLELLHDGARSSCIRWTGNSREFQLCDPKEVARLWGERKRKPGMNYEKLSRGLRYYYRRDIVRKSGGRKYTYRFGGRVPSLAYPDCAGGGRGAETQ
# How it was run: as §1
# ELF3 = target: T11, ELF3 (Homo sapiens, UniProt P78545 1-371); conditions: protein: recombinant; tags: N-terminal GST; dsDNA, one strand shown
# T11 sequence: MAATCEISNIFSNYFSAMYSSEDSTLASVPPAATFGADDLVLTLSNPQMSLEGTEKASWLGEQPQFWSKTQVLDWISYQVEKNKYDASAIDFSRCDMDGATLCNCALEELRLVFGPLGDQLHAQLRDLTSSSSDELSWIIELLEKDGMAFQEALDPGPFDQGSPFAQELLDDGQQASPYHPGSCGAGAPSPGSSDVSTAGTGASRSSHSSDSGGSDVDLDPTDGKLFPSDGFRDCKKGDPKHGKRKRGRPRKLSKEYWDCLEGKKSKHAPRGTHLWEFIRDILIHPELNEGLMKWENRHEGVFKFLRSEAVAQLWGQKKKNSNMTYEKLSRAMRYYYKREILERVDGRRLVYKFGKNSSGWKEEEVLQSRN
# How it was run: as §1
# CRX = CRX (Homo sapiens, UniProt O43186 1-299); conditions: protein: recombinant; tags: N-terminal GST; dsDNA, one strand shown
# Sequence of CRX (O43186 whole entry): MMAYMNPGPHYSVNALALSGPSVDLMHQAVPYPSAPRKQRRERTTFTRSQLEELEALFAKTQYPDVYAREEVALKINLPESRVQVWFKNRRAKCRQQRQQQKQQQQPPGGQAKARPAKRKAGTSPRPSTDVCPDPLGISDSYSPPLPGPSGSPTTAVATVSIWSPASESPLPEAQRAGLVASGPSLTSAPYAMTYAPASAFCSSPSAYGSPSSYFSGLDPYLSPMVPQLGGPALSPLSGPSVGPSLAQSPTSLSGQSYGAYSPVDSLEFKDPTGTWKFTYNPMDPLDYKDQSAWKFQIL
# How it was run: as §1
# ETV1 = ETV1 (Homo sapiens, UniProt P50549 1-477); conditions: protein: recombinant; tags: N-terminal GST; dsDNA, one strand shown
# Sequence of ETV1 (P50549 whole entry): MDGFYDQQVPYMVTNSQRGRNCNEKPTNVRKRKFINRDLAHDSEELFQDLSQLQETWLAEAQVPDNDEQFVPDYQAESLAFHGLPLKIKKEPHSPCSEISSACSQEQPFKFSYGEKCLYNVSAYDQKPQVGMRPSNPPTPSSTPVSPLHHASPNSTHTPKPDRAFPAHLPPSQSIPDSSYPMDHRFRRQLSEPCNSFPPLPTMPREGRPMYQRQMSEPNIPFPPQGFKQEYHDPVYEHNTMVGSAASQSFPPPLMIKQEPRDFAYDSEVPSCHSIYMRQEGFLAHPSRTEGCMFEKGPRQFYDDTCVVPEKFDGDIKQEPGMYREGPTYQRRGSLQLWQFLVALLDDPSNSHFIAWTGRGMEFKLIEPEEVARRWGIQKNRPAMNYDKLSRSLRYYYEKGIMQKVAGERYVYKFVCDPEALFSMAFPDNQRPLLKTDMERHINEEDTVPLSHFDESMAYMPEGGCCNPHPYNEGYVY
# How it was run: as §1
sequence,measurement,setting,value
CCCACG,binding signal,FLI1,"1.17 fold enrichment (6-mer frequency, TF over GST control)"
same,binding signal,ELK1,"1.2 fold enrichment (6-mer frequency, TF over GST control)"
same,binding signal,GABPA,"1.26 fold enrichment (6-mer frequency, TF over GST control)"
same,binding signal,ERG,"1.09 fold enrichment (6-mer frequency, TF over GST control)"
same,binding signal,ELF1,"1.19 fold enrichment (6-mer frequency, TF over GST control)"
same,binding signal,EHF,"1.2 fold enrichment (6-mer frequency, TF over GST control)"
same,binding signal,SPI1,"1.08 fold enrichment (6-mer frequency, TF over GST control)"
same,binding signal,SPIB,"1.16 fold enrichment (6-mer frequency, TF over GST control)"
same,binding signal,ELK3,"1.29 fold enrichment (6-mer frequency, TF over GST control)"
same,binding signal,FEV,"1.13 fold enrichment (6-mer frequency, TF over GST control)"
same,binding signal,ETV5,"1.22 fold enrichment (6-mer frequency, TF over GST control)"
same,binding signal,HSF1,"1.01 fold enrichment (6-mer frequency, TF over GST control)"
same,binding signal,SPIC,"1.22 fold enrichment (6-mer frequency, TF over GST control)"
same,binding signal,ELF4,"1.27 fold enrichment (6-mer frequency, TF over GST control)"
same,binding signal,ELK4,"1.25 fold enrichment (6-mer frequency, TF over GST control)"
same,binding signal,ETV2,"1.01 fold enrichment (6-mer frequency, TF over GST control)"
same,binding signal,ELF3,"1.21 fold enrichment (6-mer frequency, TF over GST control)"
same,binding signal,CRX,"1 fold enrichment (6-mer frequency, TF over GST control)"
same,binding signal,ETV1,"1.06 fold enrichment (6-mer frequency, TF over GST control)"
